# Compound activity (PubChem BioAssay)
# This is a sample that favours compounds with a hit; in the whole collection about 2.2% have one here.
# A549 tox = kills or reduces viability of A549 cells in Nrf2 counter-screen; A549 ARE-Fluc cells, CellTiter-Fluor viability, 18-24 h; Potency, µM (doses to about 46 µM), for inactives: at the top dose activity change, negative = cytotoxicity, usual class: inhibitors; 0.16% of 390,000 active; AID 504648; further: on the % scale 0 is the no-effect control and ±100 the full control effect
#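 A549 ARE_Fluc cells in 5% FBS OPTI-MEM were exposed to compounds in concentration-response for 18-24 h at 37 deg C. Viability was read by CellTiter-Fluor fluorescence (Ex 405/Em 525) after 30 min, before the luciferase read.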
# Nrf2 ARE act = Nrf2 pathway activation | AREc32 ARE-luciferase reporter (MCF7-derived line), luminescence, 24 h | 0.31% of 410,000 active | AID 624171 | Potency, µM (highest dose often 46.1 µM), without a hit: top-dose activation, usual class: activators; further: % of control where 0% means no effect; nearly all actives have a fitted effect of over 65% in size
#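 Reporter line AREc32 (ARE-Fluc), seeded overnight in OPTI-MEM with 5% FBS; compound pin-transferred, 24 hr at 37 deg C, 5% CO2; luminescent read-out.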
# Pin1 inhibitor = blocks the human prolyl isomerase Pin1; Pin1 FP peptide displacement, HiFluor488, 10 min; Potency, µM (titrated, usually from 115 µM), without a hit: at the highest dose activity, negative = inhibition, most hits filed as inhibitors; Q13526; 0.009% of 390,000 active; active means well fitted inhibition curve with a large enough effect in the polarisation, with a control signal flat, not every such curve was filed as active; inconclusive means small, poorly fitted or top-dose-only effect, or effect the other way, or a change in a side signal; inactive means no such curve, though single readings can be large or run the other way; the % refers to the polarisation; further: on the % scale 0 is the no-effect control and ±100 the full control effect
# Target sequence (Q13526 whole entry, looked up): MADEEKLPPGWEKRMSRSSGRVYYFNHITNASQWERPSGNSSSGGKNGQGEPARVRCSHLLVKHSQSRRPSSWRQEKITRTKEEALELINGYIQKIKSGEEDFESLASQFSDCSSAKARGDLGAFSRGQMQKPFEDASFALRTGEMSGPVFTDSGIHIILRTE
# Nrf2 block = Nrf2 pathway inhibition | A549 ARE-Fluc reporter, luciferase luminescence, 18-24 h | Potency, µM (doses to about 46 µM), inactives show at the highest dose activity change, negative = inhibition, usual class: inhibitors | 2.1% of 360,000 active; further: on the % scale 0 is the no-effect control and ±100 the full control effect; nearly all actives have a fitted effect of over 60% in size
#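 Concentration-response testing used A549 ARE_Fluc cells at 5000 cells/well. Following an 18-24 h compound incubation, viability was read by fluorescence (Ex 405/Em 525) and luciferase output by luminescence.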
# * = called active by the depositor; ? = inconclusive; . = not tested or not shown; [ ] = another dose, or the depositor's remark. Unless noted, the call rests on the fitted dose curve; in most records, active means well fitted curve in the direction sought with a large enough effect; inconclusive means small, poorly fitted or top-dose-only effect, or another doubt; inactive means no such curve, though single readings can be large; an effect the other way counts as inactive or inconclusive. Potency means the concentration at half of the fitted maximal effect.
SMILES,A549 tox,Nrf2 ARE act,Pin1 inhibitor,Nrf2 block
COc1cccc(C2c3c(ncn(-c4ccc5c(c4)OCO5)c3=N)Oc3ccc4ccccc4c32)c1 (stereo not given),-7%,.,17%,7%
Cc1nn(C)c(Cl)c1NC(=O)OCc1ccc(Cl)cc1Cl,1%,0%,-2%,16µM*
CC(=O)c1c(C)[nH]c(C(=O)C(C)Sc2nnc(NC3CC3)s2)c1C (stereo not given),-9%,3%,-11%,16µM*
Cn1c(SCC(=O)Nc2ccccc2)nc2ccccc2c1=O,0%,0%[9.22 µM],3%,21µM*
CC1CCc2[nH]c3ccc(C(=O)N(C)CC(=O)Nc4ccc(F)cc4)cc3c2C1 (stereo not given),-15%,2%,-2%,-29%
CC1CCCN(C(=O)CSc2c3c(nc4cc(Cl)ccc24)CCCC3)C1 (stereo not given),?,?,-2%,?
C=CCNC(=S)NNC(=O)c1ccc(OCCC)cc1,-7%,0%,-3%,-3%
Cn1c(=O)oc2cc(S(=O)(=O)NC(Cc3ccccc3)C(=O)NCc3ccccc3Cl)ccc21 (stereo not given),0%,5%,5%,-9%
COC(=O)c1sccc1NC(=O)c1ccccc1[N+](=O)[O-],-2%,11µM*,2%,-1%
Cc1oc(-c2ccc(Cl)cc2)nc1CN1CCCC(C(=O)N2CCOCC2)C1 (stereo not given),0%,4%,1%,?
COc1ccc(NC(=O)Cn2c(=O)n(Cc3ccccc3Cl)c(=O)c3cc(OC)c(OC)cc32)cc1OC,2%,0%,4%,7%
CCSc1nnc(NC(=O)C2CCN(S(=O)(=O)c3ccccc3C(F)(F)F)CC2)s1,-2%,0%,23%,23µM*
CCCCOc1cc(NCc2ccccc2)c2ncn(C(C)C)c2c1,?,-1%,?,?
CC(C)c1cc2c(s1)c1cnn(Cc3ccccc3F)c(=O)c1n2C,-3%,.,?,?
COCc1oc2ccc(NS(=O)(=O)c3ccc(C)cc3)cc2c1C(=O)OC,-2%,1%,-1%,-16%
CC(C)C(OC(=O)CNC(=O)c1ccccc1)C(=O)Nc1cc(C(F)(F)F)ccc1Cl (stereo not given),6%,.,1%,-1%
Cn1ccc(C(=O)Nc2sc3c(c2C#N)CCC3)n1,-1%,6%,0%,3%
Cc1cc(C(=O)COC(=O)c2ccccc2O)c(C)n1Cc1cccs1,?,-3%,24%,6.5µM*
CCn1cc2nc(SCC(=O)Nc3ccccc3F)n(Cc3ccc(C)cc3)c(=O)c2n1,0%,2%,7%,?
Cc1ccc(-n2nc(C)c(C(=O)NCCCN3CCN(c4cccc(Cl)c4)CC3)c2-n2cccc2)cc1,?,-1%,14%,16µM*
O=C(CN1C(=O)c2cccnc2Sc2ccccc21)Nc1cc(F)ccc1F,7%,5%,3%,?
O=C(OCC#CCSc1nnc(-c2cccc3ccccc23)o1)c1ccccc1,-6%,.,2%,-3%
Cc1ccc(-n2nnnc2Sc2ccc(S(=O)(=O)NCCN(C)C)cc2[N+](=O)[O-])cc1,6.5µM*,?,-4%,10µM*
Cc1oc(-c2ccccc2Cl)nc1CS(=O)(=O)CC(=O)NCc1ccc(F)cc1,1%,-1%,?,5%
Cc1cc(N2CCCC(C(=O)Nc3ccc4c(c3)CCC4)C2)n2ncnc2n1 (stereo not given),-14%,0%,-6%,13µM*
SMILES,A549 tox,Nrf2 ARE act,Pin1 inhibitor,Nrf2 block
Cc1ccc(NC(=O)CN2CCCC2c2cccs2)cc1S(=O)(=O)N1CCCCC1 (stereo not given),-15%,1%,6%,21µM*
COc1ccccc1NS(=O)(=O)c1ccc2oc(SCc3ccc(F)cc3)nc2c1,-17%,3%,7%,23µM*
c1ccc(-c2cc3c(-n4cccc4)ncnc3o2)cc1,-3%,3.2µM*,17%,16%
Cc1cccc(Nc2nc(N)nc(CCl)n2)c1C,?,19%,-1%,10µM*
COc1c(C)cccc1C(=O)Nc1ccc(N2CCN(C(=O)c3ccccc3C)CC2)cc1,-14%,-1%,4%,21µM*
CCOc1cc(/C=C2\SC(=N)N(c3nccs3)C2=O)ccc1OCCN1CCOCC1,21µM*,0%[9.22 µM],?,18µM*
CCOc1ccc(C(=O)c2cn(Cc3ccccc3)c3c(F)cc(F)cc3c2=O)cc1,-9%,1%,13%,?
COc1ccc(C(C(=O)NC(C)(C)C)N(C(=O)CCC(=O)Nc2cc(C)on2)c2cccc(F)c2)cc1 (stereo not given),-4%,0%,2%,-28%
S=C(NCCCc1cnc[nH]1)NCCCN(CCc1ccccc1)c1ccc(Br)cn1,-15%,.,2%,0%
Cc1[nH]n2c(=O)cc(C(C)(C)C)nc2c1-c1ccccc1,-24%,-1%,-1%,7.3µM*
CCOc1ccc2[nH]cc(C(=O)NCCc3ccccc3)c(=O)c2c1,10%,5%,2%,?
O=C(C1COc2cc(S(=O)(=O)Nc3ccc(Cl)cc3)ccc2O1)N1CCCC1 (stereo not given),-5%,0%,1%,26µM*
CCOc1ccccc1NC(=O)Cn1c(=O)n(C(C)C)c(=O)c2oc3ccccc3c21,0%,-1%,-13%,?
Cc1ccccc1C(=O)Nc1ccc(-c2nc3ccc(C(=O)c4ccccc4)cc3[nH]2)cc1,-10%,3%,21%,21µM*
